Assay results published in PubChem BioAssay (NCI).
Compounds without any hit were thinned out: in the full panel of roughly 83,000, 20% have a hit.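 Cells were grown in 96-well plates and exposed to the test compound at a single concentration for 48 hours; results are reported as percent growth, with values below 10 considered active.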 The source made the active and inactive calls.

What follows are compounds tested on NCI-H460 lung (assay: NCI-60 one-dose screen, 48 h (100 = growth as untreated, 0 = no growth, -100 = all killed)). Settings: 10 µM unless noted.

| Structure (SMILES) | growth |
| --- | --- |
| N#Cc1c(N)[nH]c(S)c1C#N | 107% (inactive) |
| NC(=Nc1ccccc1)SCCCCSC(N)=Nc1ccccc1 | 101% (inactive) |
| CN(C)c1cccc2c(S(=O)(=O)N[C@H]3CC[C@H]4[C@@H]5CCc6cc(O)ccc6[C@H]5CC[C@]34C)cccc12 | 7.05% (active) |
| CCCCCCCCCCCCCCCCCc1nccn1CCO | 24.6% (inactive) |
| COC(=O)CCC1=C(C)/C(=C/c2[nH]c(-c3ccc[nH]3)cc2OC)N=C1C | 6.04% (active) |
| NC(=O)N/N=C/c1ccc(Br)o1 | 110% (inactive) |
| COc1ccc(OC)c2c1[nH]c(=O)c1c3ccccc3cn21 | -61.2% (active) |
| O=C1C(=O)c2ccc(Br)cc2-c2cc(Br)ccc21 | 78.8% (inactive) |
| O=c1c(O)cccn1CCCNCCCN(CCCn1cccc(O)c1=O)CCCn1cccc(O)c1=O | 99% (inactive) |
| CN(CCOc1ccc(CC2SC(=O)NC2=O)cc1)c1ccccn1 (centres undefined) | 102% (inactive) |
| COc1cccc2c1C(=O)c1c(O)c3c(c(O)c1C2=O)C[C@@](O)(/C(C)=N/NC(=O)c1cccc([N+](=O)[O-])c1)C[C@@H]3OC1CC(N)C(O)C(C)O1 (some centres undefined) | -38.5% (active) |
| Cc1nnc(Nc2ccc(NC(=O)Nc3ccc(Cl)cc3)cc2)c2ccccc12 | 26.1% (inactive) |
| O=C(Nc1ccc(Cl)cc1)Nc1ccc(Nc2nncc3ccccc23)cc1 | 9.89% (active) |
| OCc1nnn(-c2ccccc2)c1CO | 116% (inactive) |
| COc1ccc2c(c1)C(=O)c1c-2c(=O)n(CCCCCCC(=O)NO)c2ccccc12 | 3.19% (active) |
| O=[N+]([O-])c1ccc(N/N=C\c2ccccc2[N+](=O)[O-])nc1 | 101% (inactive) |
| CN1COc2ccc3ccccc3c2C1 | 107% (inactive) |
| O=C(Nc1cccc2ccccc12)c1cc2c(cc1Br)OCO2 | 92.9% (inactive) |
| Cc1cc(NC(=O)Nc2cc(Cl)ccc2C)no1 | 102% (inactive) |

| Structure (SMILES) | growth |
| --- | --- |
| O=C1C[C@@H]2/C(=C(O)\C=C\c3ccccc3)C(=O)C=C[C@@H]2O1 | 12.1% (inactive) |
| O=C1/C(=C/c2ccc([N+](=O)[O-])o2)Oc2ccc(Cl)cc21 | 75.4% (inactive) |
| c1ccc(N2CCN(c3nncc4ccccc34)CC2)nc1 | 108% (inactive) |
| O=C(Nc1ccc(Oc2ccc(NC(=O)Nc3ccc([N+](=O)[O-])cc3)cc2)cc1)Nc1ccc([N+](=O)[O-])cc1 | 2.83% (active) |
| Cc1cc(C)n(C(=O)c2nn(-c3ccc(Cl)cc3)cc2O)n1 | 5.55% (active) |
| NC(=O)c1ncn([C@@H]2O[C@H](CO)[C@@H](O)[C@H]2O)n1 | 100% (inactive) |
| CCCCN(CCCC)CCCOC(=O)c1ccc(N)cc1 | 78.4% (inactive) |
| COc1ccc2c(c1)C(=O)/C(=C/c1ccc([N+](=O)[O-])s1)O2 | -3.34% (active) |
| CCCCCCCCCCCCCCCCCC1=NC(C)(C)CN1CCO | -51.7% (active) |
| COc1cc([C@@H]2c3cc4c(cc3C(O[C@@H]3O[C@@H]5CO[C@@H](c6cccs6)OC5[C@H](O)[C@H]3O)C3COC(=O)[C@@H]32)OCO4)cc(OC)c1O (some centres undefined) | -36.7% (active) |
| CC12CCC3C(CCC4CC(=O)/C(=C\O)CC43C)C1CCC(=O)O2 (centres undefined) | 115% (inactive) |
| O=C(Nc1ccc(Cl)cc1Cl)Nc1ccc(-c2cccnc2)cc1N1CCC(CO)CC1 | 35.1% (inactive) |
| CCN(CC)CCCCNc1c2ccccc2[n+](C)c2c1[nH]c1ccccc12 | 3.4% (active) |
| Cc1ccc(NC(=O)Nc2ccc(-c3cccnc3)cc2N2CCC(CO)CC2)cc1 | 29.1% (inactive) |
| COc1cc(C2CC(c3ccc(C)cc3)=NN2C(C)=O)ccc1Oc1ccnc2cc(Cl)ccc12 (centres undefined) | 32.3% (inactive) |
| C[n+]1c2ccccc2c(NC2CCNCC2)c2[nH]c3ccccc3c21 | -0.0252% (active) |
| Clc1ccc([C@@H]2C[C@@H]3Cc4cc(Br)c5ccccc5c4N2O3)c(Cl)c1 | 93.3% (inactive) |
| C=C(C)[C@@H]1C[C@H](O)Cc2cc(Cl)cc(Cl)c2N1 | 110% (inactive) |

Each compound was assayed on NCI-H522 lung in the same assay as above. Settings: 10 µM unless noted.

| Structure (SMILES) | growth |
| --- | --- |
| N#Cc1c(N)[nH]c(S)c1C#N | 97.4% (inactive) |
| NC(=Nc1ccccc1)SCCCCSC(N)=Nc1ccccc1 | 79.1% (inactive) |
| CN(C)c1cccc2c(S(=O)(=O)N[C@H]3CC[C@H]4[C@@H]5CCc6cc(O)ccc6[C@H]5CC[C@]34C)cccc12 | -10.5% (active) |
| CCCCCCCCCCCCCCCCCc1nccn1CCO | 52.6% (inactive) |
| COC(=O)CCC1=C(C)/C(=C/c2[nH]c(-c3ccc[nH]3)cc2OC)N=C1C | -66.9% (active) |
| NC(=O)N/N=C/c1ccc(Br)o1 | 89.7% (inactive) |
| COc1ccc(OC)c2c1[nH]c(=O)c1c3ccccc3cn21 | -50.4% (active) |
| O=C1C(=O)c2ccc(Br)cc2-c2cc(Br)ccc21 | 0.737% (active) |
| O=c1c(O)cccn1CCCNCCCN(CCCn1cccc(O)c1=O)CCCn1cccc(O)c1=O | 117% (inactive) |
| CN(CCOc1ccc(CC2SC(=O)NC2=O)cc1)c1ccccn1 (centres undefined) | 95.9% (inactive) |
| COc1cccc2c1C(=O)c1c(O)c3c(c(O)c1C2=O)C[C@@](O)(/C(C)=N/NC(=O)c1cccc([N+](=O)[O-])c1)C[C@@H]3OC1CC(N)C(O)C(C)O1 (some centres undefined) | -61% (active) |
| Cc1nnc(Nc2ccc(NC(=O)Nc3ccc(Cl)cc3)cc2)c2ccccc12 | 30.3% (inactive) |
| O=C(Nc1ccc(Cl)cc1)Nc1ccc(Nc2nncc3ccccc23)cc1 | 11.9% (inactive) |
| OCc1nnn(-c2ccccc2)c1CO | 101% (inactive) |
| COc1ccc2c(c1)C(=O)c1c-2c(=O)n(CCCCCCC(=O)NO)c2ccccc12 | 4.79% (active) |
| O=[N+]([O-])c1ccc(N/N=C\c2ccccc2[N+](=O)[O-])nc1 | 97.5% (inactive) |
| CN1COc2ccc3ccccc3c2C1 | 90.3% (inactive) |
| O=C(Nc1cccc2ccccc12)c1cc2c(cc1Br)OCO2 | 103% (inactive) |
| Cc1cc(NC(=O)Nc2cc(Cl)ccc2C)no1 | 103% (inactive) |

| Structure (SMILES) | growth |
| --- | --- |
| O=C1C[C@@H]2/C(=C(O)\C=C\c3ccccc3)C(=O)C=C[C@@H]2O1 | -66.3% (active) |
| O=C1/C(=C/c2ccc([N+](=O)[O-])o2)Oc2ccc(Cl)cc21 | -84.4% (active) |
| c1ccc(N2CCN(c3nncc4ccccc34)CC2)nc1 | 99.4% (inactive) |
| O=C(Nc1ccc(Oc2ccc(NC(=O)Nc3ccc([N+](=O)[O-])cc3)cc2)cc1)Nc1ccc([N+](=O)[O-])cc1 | -15.3% (active) |
| Cc1cc(C)n(C(=O)c2nn(-c3ccc(Cl)cc3)cc2O)n1 | 59.6% (inactive) |
| NC(=O)c1ncn([C@@H]2O[C@H](CO)[C@@H](O)[C@H]2O)n1 | 70.6% (inactive) |
| CCCCN(CCCC)CCCOC(=O)c1ccc(N)cc1 | 67% (inactive) |
| COc1ccc2c(c1)C(=O)/C(=C/c1ccc([N+](=O)[O-])s1)O2 | -86.4% (active) |
| CCCCCCCCCCCCCCCCCC1=NC(C)(C)CN1CCO | -58.2% (active) |
| COc1cc([C@@H]2c3cc4c(cc3C(O[C@@H]3O[C@@H]5CO[C@@H](c6cccs6)OC5[C@H](O)[C@H]3O)C3COC(=O)[C@@H]32)OCO4)cc(OC)c1O (some centres undefined) | -53.7% (active) |
| CC12CCC3C(CCC4CC(=O)/C(=C\O)CC43C)C1CCC(=O)O2 (centres undefined) | 108% (inactive) |
| O=C(Nc1ccc(Cl)cc1Cl)Nc1ccc(-c2cccnc2)cc1N1CCC(CO)CC1 | 53.4% (inactive) |
| CCN(CC)CCCCNc1c2ccccc2[n+](C)c2c1[nH]c1ccccc12 | -84.7% (active) |
| Cc1ccc(NC(=O)Nc2ccc(-c3cccnc3)cc2N2CCC(CO)CC2)cc1 | 9.32% (active) |
| COc1cc(C2CC(c3ccc(C)cc3)=NN2C(C)=O)ccc1Oc1ccnc2cc(Cl)ccc12 (centres undefined) | 41.4% (inactive) |
| C[n+]1c2ccccc2c(NC2CCNCC2)c2[nH]c3ccccc3c21 | -73.2% (active) |
| Clc1ccc([C@@H]2C[C@@H]3Cc4cc(Br)c5ccccc5c4N2O3)c(Cl)c1 | 43.8% (inactive) |
| C=C(C)[C@@H]1C[C@H](O)Cc2cc(Cl)cc(Cl)c2N1 | 92.8% (inactive) |
